The whole screen tested about 16,000 compounds, of which about 5,100 (32%) were called active. About 25% were inconclusive and are not listed. Calls come from the whole dose curve; as a rule, active = well fitted curve in the direction sought with a large enough effect; inconclusive = small, poorly fitted or top-dose-only effect, or effect the other way; inactive = no such curve, though single readings can be large or run the other way. Some of the results follow.

From PubChem BioAssay AID1851 (National Center for Advancing Translational Sciences (NCATS), 2009) come the findings set out here.
% is set by controls: 0 for no effect and ±100 for the full control effect.

Sequence of Cytochrome P450 3A4 (Homo sapiens) (P08684 whole entry, looked up): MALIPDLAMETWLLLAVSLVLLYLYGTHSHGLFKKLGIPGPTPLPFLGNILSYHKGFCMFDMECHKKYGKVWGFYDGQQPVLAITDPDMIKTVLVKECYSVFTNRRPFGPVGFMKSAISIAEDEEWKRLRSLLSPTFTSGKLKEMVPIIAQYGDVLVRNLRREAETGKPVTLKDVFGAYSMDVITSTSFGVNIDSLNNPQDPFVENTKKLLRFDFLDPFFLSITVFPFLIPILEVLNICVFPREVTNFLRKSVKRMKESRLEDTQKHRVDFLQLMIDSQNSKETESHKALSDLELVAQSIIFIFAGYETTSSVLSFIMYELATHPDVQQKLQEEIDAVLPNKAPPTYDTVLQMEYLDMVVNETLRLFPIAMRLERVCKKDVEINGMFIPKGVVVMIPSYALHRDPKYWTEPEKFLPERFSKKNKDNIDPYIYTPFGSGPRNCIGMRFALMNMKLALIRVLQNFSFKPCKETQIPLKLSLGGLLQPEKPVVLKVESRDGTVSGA

The assay has as its target Cytochrome P450 3A4 (Homo sapiens) (UniProt P08684). Nature of the assay: Cytochrome panel assay with activity outcomes. The note with it: recombinant CYP, pro-luciferin dealkylation, luminescence, p450-cyp3a4; series mostly up to 57.1 µM; activity, negative = inhibition: at the top concentration.
As to `COc1ccc(C(=O)NNC(=S)NC(=O)c2ccco2)cc1`, the activity, negative = inhibition is 9.96% [at 2.29 µM] (inactive).
A word on the AC50: it is the concentration at which the activity in the assay is half-maximal. `COc1ccc(Cl)cc1NC(=O)C12CCC(C)(C(=O)O1)C2(C)C` (stereo not given): the AC50 is 15800 nM (active).
Turning to `O=C(/C=C/c1cc2c(cc1Br)OCO2)NCc1ccc(Cl)cc1`, the AC50 is 2510 nM (active).
As to `O=C1CS/C(=C\[N+](=O)[O-])N1c1ccc(OC(F)(F)F)cc1`, the “activity, negative = inhibition” value was -23.8% (inactive).
With `CC(=O)OC[C@@H]1O[C@H](CCON=C(C)C)C=C[C@@H]1OC(C)=O`, the activity, negative = inhibition was -14.8% [at 11.4 µM] (inactive).
Regarding `CCCC[C@@H]1C[C@H]1C(NC(=O)c1cccnc1)c1ccc(Cl)cc1` (stereo not given in full), the AC50 was 79.4 nM (active).
`Cc1noc(C)c1-c1cncnc1NCCN1CCOCC1`: the AC50 is 6310 nM (active).
With `O=[N+]([O-])c1ccccc1N/N=C/c1c[nH]c2ccccc12`, the AC50 was 25100 nM (active).
Turning to `Cn1c(=O)n(C)c2cc(S(=O)(=O)O)ccc21`, the “activity, negative = inhibition” value was -5.49% (inactive).
On the same count and under the same terms, to `CCN1CCCC1CNC(=O)C(=O)Nc1ccccc1OC` (stereo not given) belongs -20.6% (inactive).
For the molecule `CN(Cc1ccco1)c1ncncc1-c1cccc(C#N)c1`, the AC50 was 7940 nM (active).
Consider `Cc1cc(NC(=O)c2nn(C)c(C)c2[N+](=O)[O-])no1`, for which the “activity, negative = inhibition” value was -5.27% (inactive).
Consider `COc1cccc(NC(=S)N(CCc2nc3cc(C)c(C)cc3[nH]2)Cc2cccnc2)c1`, for which the AC50 is 2510 nM (active).
As for `Cc1ccc(N2C(=O)c3n[nH]c(C)c3C2c2ccccn2)cc1` (stereo not given), the AC50 was 14100 nM (active).
On to `CCCC[C@@H]1C[C@H]1C(NC(=O)c1ccccc1)c1ccc(Cl)cc1` (stereo not given in full), for which the AC50 is 3980 nM (active).
Consider `Cc1cc(OC(=O)c2ccc(Cl)cc2Cl)nc(C)n1`, for which the “activity, negative = inhibition” value is -8.46% (inactive).
For the molecule `O=C(N/N=C\c1ccc(-c2ccccc2[N+](=O)[O-])o1)C1COc2cc3ccccc3cc2O1` (stereo not given), the AC50 is 17800 nM (active).
On to `N#Cc1c(-n2ccnc2)cccc1-n1ccnc1`, for which the half-maximal activity concentration (AC50) was 2000 nM (active).
The same measure, in the same setting: with `N#Cc1c(Cl)cccc1-n1ccnc1` the figure was 1000 nM (active); with `Nc1ccccc1Oc1ncc(C(F)(F)F)cc1Cl`, 14100 nM (active).
Turning to `CCCC[C@@H]1C[C@H]1C(NC(=O)c1ccccc1)c1ccccc1` (stereo not given in full), the AC50 is 12600 nM (active).
For `NS(=O)(=O)c1cc(C(=O)O)c(Cl)c([N+](=O)[O-])c1Cl`, the activity, negative = inhibition is -5.24% [at 11.4 µM] (inactive).
Regarding `CC(=O)OC[C@@H]1O[C@@H](O/N=C2/C[C@@H](O)[C@@H](O)[C@@H]3[C@@H]4C(=O)N([C@@H](C)c5ccccc5)C(=O)[C@H]4CC[C@H]23)[C@H](OC(C)=O)[C@H](OC(C)=O)[C@@H]1OC(C)=O`, the activity, negative = inhibition is -29.1% [at 11.4 µM] (inactive).
For the molecule `COc1cccc(-c2cncnc2N(C)Cc2ccco2)c1`, the AC50 was 2510 nM (active).
Turning to `CCCCCCCCC(=O)N/N=C/c1cccc(Br)c1`, the activity, negative = inhibition is -6.69% [at 11.4 µM] (inactive).
Still for that read-out and setting: to `Cc1sc2ncnc(OCC(=O)NC(C)C)c2c1C` belongs 0.697% [at 11.4 µM] (inactive).
As to `O=C1c2ccccc2S(=O)(=O)N1CCCCN1CCN(c2ncccn2)CC1`, the “activity, negative = inhibition” value was -10.4% (inactive).
As to `CN(Cc1ccco1)c1ncncc1-c1cccnc1`, the AC50 is 2510 nM (active).
As for `COc1ccc(S(=O)(=O)Nc2cccc(Cl)c2)cc1OC`, the AC50 was 6310 nM (active).
On to `COc1ccc(OCc2nnc(SCC(=O)N3c4ccccc4Sc4ccc(Cl)cc43)o2)cc1`, for which the AC50 was 3550 nM (active).
The same measure, in the same setting: with `O=C(CSc1nc2ccccc2o1)N1c2ccccc2Sc2ccc(Cl)cc21` the figure was 8910 nM (active).
In the case of `Cc1ccc(C)c(NC(=S)N(CCc2nc3cc(C)c(C)cc3[nH]2)Cc2cccnc2)c1`, the AC50 was 2510 nM (active).
As for `C[N+](C)(C)CC[N+]1(C)Cc2c(Cl)c(Cl)c(Cl)c(Cl)c2C1`, the “activity, negative = inhibition” value is -12.8% (inactive).
In the case of `COc1ccccc1NC(=O)c1sc2ncn(Cc3ccccc3C)c(=O)c2c1C`, the AC50 was 4470 nM (active).
On to `CCNc1ncc2nc(-c3ccccc3)c(=O)n(C)c2n1`, for which the “activity, negative = inhibition” value was -26.1% (inactive).
On to `c1ccc(-c2nc(NCCCn3ccnc3)c3oc4ccccc4c3n2)cc1`, for which the AC50 was 1000 nM (active).
For `c1ccc2c(c1)oc1c(NCCCn3ccnc3)ncnc12`, the AC50 was 631 nM (active).
Consider `CN(C)c1ccc(-c2cncnc2N(C)Cc2ccco2)cc1`, for which the AC50 was 631 nM (active).
On to `CCCCN(C)CCCNC(=O)c1ccc(N2CCCC2=O)cc1`, for which the “activity, negative = inhibition” value is -1.44% (inactive).
For `CCCC[C@@H]1C[C@H]1C(NC(=O)Cc1ccccc1)c1ccc(Cl)cc1` (stereo not given in full), the AC50 is 2510 nM (active).
In the case of `CCc1ccc(/C=C\C(=O)N2CCc3ccccc3C2)cc1`, the “activity, negative = inhibition” value was -11.1% (inactive).
On to `Cc1sc(NC(=O)c2ccccc2)c(C(=O)NCCN(C)C)c1C`, for which the “activity, negative = inhibition” value was -2.43% (inactive).
Still for that read-out and setting: to `CN(C)CC/C=C1\c2ccccc2CSc2ccccc21` belongs -2.26% [at 25.6 µM] (inactive).
On the same count and under the same terms, with `CCC(=O)N1CCn2c1nc1ccccc12` the figure was -0.0339% (inactive).
`Fc1ccc(NC(=S)NCCc2ccccc2)c(F)c1F`: the “activity, negative = inhibition” value is 7.09% (inactive).
Turning to `O=C1CC(c2ccccc2)Cc2nc(N3CCc4ccccc4C3)ncc21` (stereo not given), the activity, negative = inhibition was 2.14% [at 2.29 µM] (inactive).
Regarding `O=C1c2ccccc2N[C@H](c2cc(Cl)cc(Cl)c2O)N1CCc1ccccn1`, the AC50 is 794 nM (active).
Take `Cc1cnn(-c2cc(N/N=C/c3ccccc3F)ncn2)c1`: the activity, negative = inhibition was -16.7% [at 2.29 µM] (inactive).
For the molecule `CN(Cc1ccco1)c1ncncc1-c1ccc2c(c1)OCO2`, the AC50 was 1260 nM (active).
Regarding `CCc1cccc(N(C)C(N)=Nc2cccc3ccccc23)c1`, the “activity, negative = inhibition” value was -18% (inactive).
With `COc1cccc(CN2CCN(Cc3cc(OC)c(OC)cc3[N+](=O)[O-])CC2)c1`, the activity, negative = inhibition is -15.7% [at 2.29 µM] (inactive).
On to `CNC(=O)CCc1nc(-c2ccc(C(C)(C)C)cc2)no1`, for which the “activity, negative = inhibition” value is -15.1% (inactive).
As for `COc1ccc(-n2c(=O)c(-c3ccc(Cl)cc3)nc3cnc(N4CCNCC4)nc32)cc1`, the “activity, negative = inhibition” value is -1.14% (inactive).
Take `CN1CCN(C(=O)c2ccc(COc3ccc(C(C)(C)C)cc3)o2)CC1`: the activity, negative = inhibition is -9.09% [at 2.29 µM] (inactive).
As for `FC(F)(F)c1ccccc1-c1cncnc1NCCN1CCOCC1`, the AC50 was 794 nM (active).
Still for that read-out and setting: with `Cc1ccccc1-c1cncnc1NCCN1CCOCC1` the figure was 1580 nM (active); with `COCCNc1ncncc1-c1c(C)noc1C`, 5010 nM (active).
For the molecule `Cc1nc2c(n1C1CCCCC1)C(=O)c1ccccc1C2=O`, the AC50 was 14100 nM (active).
For `CC(=NCCN1CCN(C(=S)Nc2ccccc2)CC1)C1=C(O)CC(C)(C)CC1=O`, the activity, negative = inhibition was -20.4% [at 11.4 µM] (inactive).
`Cc1cccn2c(=O)c(C=NCc3ccco3)c(Nc3ccc(SC(F)F)cc3)nc12`: the “activity, negative = inhibition” value was -42.2% (inactive).
Still for that read-out and setting: with `COc1ccc(-n2nnnc2/C=C\Nc2ccccc2C(=O)c2ccccc2)cc1` the figure was 19.1% (inactive).
As for `COc1cnc(-c2ccccc2)nc1Oc1cccc(C)c1`, the “activity, negative = inhibition” value was -66.9% (inactive).
On the same count and under the same terms, to `NC(N)=NC(N)=Nc1c(F)c(F)c(F)c(F)c1F` belongs -1.13% [at 11.4 µM] (inactive).
In the case of `CS(=O)(=O)N1CCC2(CC1)CN(Cc1cc(C(F)(F)F)cc(C(F)(F)F)c1)C2`, the “activity, negative = inhibition” value is -22.2% (inactive).
As to `Cc1cccc(NC(=S)N(CCc2nc3cc(C)c(C)cc3[nH]2)Cc2cccnc2)c1`, the AC50 was 2240 nM (active).
